Cruzain inh noDet = inhibitors of Trypanosoma cruzi cruzain without detergent. P25779. Potency, µM, for the others: max response, negative = inhibition, hits mostly inhibitors. hit rate 2.3% among 200,000. purified cruzain, Z-FR-AMC fluorescence, no detergent;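 further: plate controls were enzyme without inhibitor for no effect and buffer without enzyme for full effect; nearly all actives have a fitted effect of over 40% in size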
Target sequence (P25779 123-467 limits assumed): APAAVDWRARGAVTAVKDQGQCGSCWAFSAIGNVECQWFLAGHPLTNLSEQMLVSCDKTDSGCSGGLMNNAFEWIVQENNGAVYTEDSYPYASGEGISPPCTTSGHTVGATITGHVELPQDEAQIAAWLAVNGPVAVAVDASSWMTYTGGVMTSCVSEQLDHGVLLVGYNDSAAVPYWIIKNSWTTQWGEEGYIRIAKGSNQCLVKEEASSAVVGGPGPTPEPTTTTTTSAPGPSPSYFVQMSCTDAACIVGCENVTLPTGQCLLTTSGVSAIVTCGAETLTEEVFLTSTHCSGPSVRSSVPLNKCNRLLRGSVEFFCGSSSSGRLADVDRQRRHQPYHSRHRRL
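Detergent-free condition (0.00005% Triton X-100) in acetate buffer pH 5.5 with DTT. 1.5 nM enzyme and compound were pre-mixed 15 min, then 2 uM Z-FR-AMC substrate added; reaction progress from fluorescence change between first and third reads (60 s).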
Cruzain Triton = cruzain (T. cruzi) inhibition with detergent; P25779; purified cruzain, Z-FR-AMC fluorescence, 0.01% Triton; Potency, µM, inactives show max response, negative = inhibition, hits mostly inhibitors; hit rate 0.43% among 200,000;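 further: plate controls were neutral wells for no effect and buffer without enzyme for full effect; nearly all actives have a fitted effect of over 40% in size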
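Read-out: AMC fluorescence (360 nm excitation, 450 nm emission), four reads over 2 min, first-to-third difference used. Conditions: cruzain 1.5 nM, Z-FR-AMC 2 uM, pH 5.5 acetate, 5 mM DTT, 0.01% Triton X-100.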
The depositor's hits bear a star; ? = inconclusive. Shown are actives, neighbours in structure and some others; about 2.5% of the full set was active somewhere. The call rests on the fitted dose curve; in most records, active means well fitted curve in the direction sought with a large enough effect; inconclusive means small, poorly fitted or top-dose-only effect, or another doubt; inactive means no such curve, though single readings can be large; an effect the other way counts as inactive or inconclusive. Potency means the concentration at half of the fitted maximal effect.

SMILES	Cruzain inh noDet	Cruzain Triton
COc1ccc(S(=O)(=O)n2nc(OC(=O)c3ccc(C)cc3)cc2N)cc1	-26.1%	-11.2%
COc1nc(-c2ccccc2Cl)ccc1C#N	-7.3%	-2.7%
CCOC(=O)c1sc(NC(=O)Nc2ccc(Cl)cc2)cc1C	-7.6%	-1.6%
COc1cc(-c2noc(-c3ccc(NCc4ccco4)c([N+](=O)[O-])c3)n2)cc(OC)c1OC	?	-6.6%
Cc1cc(C)nc(SCc2cc(=O)c(OC(=O)c3ccc(Br)o3)co2)n1	-14.6%	?
COc1ccc(C)c2sc(NC(=O)c3ccc(S(=O)(=O)N4CCCCC4)cc3)nc12	-10.2%	2.8%
O=C1/C(=C/c2ccccc2)Nc2ccccc21	-11.0%	-4.7%
COC(=O)COc1cccc(-n2cnnn2)c1	7.5%	1.5%
O=C1OC(/C=C/c2ccc(Cl)cc2Cl)=NC/1=C\c1cccs1	25.1µM*	?
COc1ccc(/C=N/NC(=O)c2cccc([N+](=O)[O-])c2)cc1OC(=O)c1ccc(C)cc1	-20.1%	7.6%
Oc1c(C(Nc2nc3ccccc3s2)c2ccco2)ccc2cccnc12 (configuration not stated)	7.94µM*	0.8%
COc1ccccc1N=Cc1nc(-c2ccccc2)oc1OC(C)=O	20µM*	25.1µM*
Cc1ccccc1Nc1nc(-c2sc(NC(=O)c3ccccc3)nc2C)cs1	12.6µM*	-4.8%
Oc1ccc(Nc2nc(NCC3CCCO3)c3ccccc3n2)cc1 (configuration not stated)	-26.9%	-25.2%
Cc1ccc(OCC(=O)N(Cc2ccco2)Cc2ccco2)cc1C	-9.3%	-5.0%
Cn1c(=O)c2[nH]c(CCC(=O)O)nc2n(C)c1=O	2.9%	3.1%
O=C1c2ccccc2C(Nc2ccc3c(c2)OCO3)N1Cc1ccc2c(c1)OCO2 (configuration not stated)	25.1µM*	-3.9%
O=C(Nc1ccc(NC(=S)NC(=O)c2cccs2)cc1)c1ccccc1	13.8%	-4.0%
O=c1oc2ccccc2c2c1C(c1ccc(Cl)cc1)Nc1ccc3ccccc3c1-2 (configuration not stated)	3.98µM*	0.3%
CO[C@@H]([CH2][Hg])CN1C(=O)c2ccccc2S1(=O)=O.Cn1c(=O)c2nc[nH]c2n(C)c1=O	-1.2%	2.2%
NS(=O)(=O)c1ccc(CCNC(=O)Cn2c(=O)c3cccn3c3ccc(F)cc32)cc1	11.3%	-8.6%
CCOC(=O)c1c(C2COc3ccccc3O2)csc1N (configuration not stated)	-5.6%	-7.0%
COc1ccc(CC(=O)N2CCc3c([nH]c4ccccc34)C2c2ccc(SC)cc2)cc1 (configuration not stated)	25.1µM*	3.8%
CC(=O)N1CCN(S(=O)(=O)c2cccc(C(=O)Nc3nc4c(s3)CCCC4)c2)CC1	?	-9.0%
O=C1OCC2=C1C(c1ccc(F)cc1)Sc1ccccc1N2 (configuration not stated)	-9.6%	-6.1%
SMILES	Cruzain inh noDet	Cruzain Triton
COc1ccc(-c2cc(C(=O)N/N=C/c3sccc3C)c3ccccc3n2)c(OC)c1	?	-11.2%
CCOc1ccccc1Nc1nc(-c2sc(NC(=O)c3ccc([N+](=O)[O-])cc3)nc2C)cs1	6.31µM*	1.4%
COc1ccc(NC(=O)c2ccc(-c3nc(COc4ccccc4)c(C)o3)cc2)cc1	2.1%	-1.6%
CCOC(=O)c1sc(-c2ccc(Br)cc2)cc1N	-2.1%	-5.6%
Cc1ccc(C(=O)Nc2nc(-c3ccc([N+](=O)[O-])cc3)cs2)o1	-6.7%	-5.3%
CCOC(=O)C1CSC(Cc2ccc(OCc3ccc([N+](=O)[O-])cc3)cc2)N1 (configuration not stated)	-20.6%	-7.8%
COc1ccccc1NC(=O)CSc1nc2ccccc2cc1Cc1ccccc1	20µM*	0.6%
O=C(/C=C\c1ccc2c(c1)OCO2)Nc1c2c(nn1-c1ccc(Cl)cc1)CSC2	25.1µM*	-4.8%
O=C(c1ccc(N2C(=O)C3CC=C(Cl)CC3C2=O)cc1)N1CCCCC1 (configuration not stated)	-3.1%	-2.1%
COc1cc2c(cc1NS(=O)(=O)N1CCCC1)oc1ccccc12	13.8%	-8.0%
COc1ccc2cc3cc(C(=O)NCCc4ccc(OC)c(OC)c4)oc3nc2c1	?	-16.3%
CC(=O)c1ccc(NC(=O)CCCc2nc(-c3cccc(C)c3)no2)cc1	19.2%	-3.5%
Cc1cccc(N2CCN(C(=O)c3ccc4nc(-c5ccco5)c(-c5ccco5)nc4c3)CC2C)c1 (configuration not stated)	2.2%	-2.4%
COc1cc(/C=N/NC(N)=S)ccc1OCC(=O)Nc1ccc(C)c(C)c1	12.6µM*	15.8µM*
CC(/C=C1\SC(=O)N(CC(=O)Nc2cccc(O)c2)C1=O)=C\c1ccccc1	7.9%	-3.7%
COc1cc(NC(=O)CSc2nccc(C)n2)c(C)cc1[N+](=O)[O-]	-2.5%	-4.7%
CC(=O)c1cc(-c2ccc(F)cc2)n(CC(=O)NC2CCCCCC2)c1C	-1.5%	1.0%
CC(C)CC(C(=O)OCC(=O)Nc1ncc(Cl)cc1Cl)N1C(=O)c2ccccc2C1=O (configuration not stated)	?	-20.6%
CCOC(=O)c1sc(NC(=O)c2ccc(CC)s2)nc1C	15.8µM*	3.8%
CN(C)c1ccc(CN(Cc2ccco2)C(=O)COc2ccc(F)cc2)cc1	?	-6.4%
Cc1cc(C)cc(C(=O)Nc2ccc(-c3nc4ncccc4o3)cc2)c1	-3.2%	-3.6%
Cc1ccccc1NC(=O)CSc1nc2cc3c(cc2cc1C)CCC3	7.0%	-5.3%
CCCCC(=O)Nc1nc(C)c(-c2csc(Nc3ccccc3OC)n2)s1	?	-2.9%
CN1CCN(c2ccc(Cl)cc2NC(=O)c2ccc(S(=O)(=O)N(C)C)cc2)CC1	-0.8%	5.1%
Cc1cc(C(=O)COc2cccc(-n3cnnn3)c2)c(C)n1-c1ccccc1	20µM*	-6.7%
SMILES	Cruzain inh noDet	Cruzain Triton
Cc1ccc(C)c2[nH]c(=O)c(CN(Cc3cccs3)C(=S)NCc3ccco3)cc12	20µM*	-1.8%
CC1=C(c2ccc(C)cc2)S(=O)(=O)N(Cc2ccc(C(=O)NCc3ccccc3)cc2)C1=O	?	-5.1%
Cc1ccc(O)c(C2=Nc3ccccc3N=C(c3ccc([N+](=O)[O-])cc3)C2)c1	20µM*	-7.7%
COc1ccccc1NC(=O)CN1C(=O)C2(SCC(=O)N2c2ccc(F)c(F)c2)c2ccccc21 (configuration not stated)	15.8µM*	-5.2%
C/C(=N\Nc1nc(-c2cc(C)ccc2C)cs1)c1cc2c(ccc3ccccc32)oc1=O	7.94µM*	-8.2%
COc1ccc(OC)c(N2Cc3ccccc3C2)c1	?	3.2%
Cc1cc(N2CCN(c3cccc(C)c3C)CC2)n2nc(C)c(-c3ccc(Cl)cc3)c2n1	-18.1%	0.6%
COc1ccc2c(CNCCc3ccccc3)c(C(=O)O)n(Cc3cccc(F)c3)c2c1	20.7%	-5.4%
Cc1ccc2nc(C3CCCN(C(=S)Nc4cccc(C)c4C)C3)[nH]c2c1 (configuration not stated)	15.8µM*	14.1µM*
COc1ccccc1C(=O)NCC(=O)OC(C)C(=O)NC(=O)NC1CCCCC1 (configuration not stated)	10µM*	8.91µM*
CCOC(=O)c1sc(NC(=O)/C=C/c2c(F)cccc2Cl)nc1C	12.6µM*	-7.6%
